# Experimental data published in article PMC7862700, “An all-to-all approach to the identification of sequence-specific readers for epigenetic DNA modifications on cytosine”.
# Tests used:
# Experiment in all cases: DAPPL (digital affinity profiling via proximity ligation, sequencing); 10 mM Tris-HCl pH 7.5, 50 mM NaCl, 1 mM DTT, 4% glycerol, room temperature, 30 min; GST-TFs on glutathione beads, 16-mer random dsDNA library, 0.1% formaldehyde crosslink after washing; high values mean tight binding
# Conditions in all cases: protein: recombinant; tags: N-terminal GST; dsDNA, one strand shown
# [1] = biological target: ETV1 (Homo sapiens, UniProt P50549 1-477)
# ETV1, sequence (P50549 whole entry, the tested form may be a part): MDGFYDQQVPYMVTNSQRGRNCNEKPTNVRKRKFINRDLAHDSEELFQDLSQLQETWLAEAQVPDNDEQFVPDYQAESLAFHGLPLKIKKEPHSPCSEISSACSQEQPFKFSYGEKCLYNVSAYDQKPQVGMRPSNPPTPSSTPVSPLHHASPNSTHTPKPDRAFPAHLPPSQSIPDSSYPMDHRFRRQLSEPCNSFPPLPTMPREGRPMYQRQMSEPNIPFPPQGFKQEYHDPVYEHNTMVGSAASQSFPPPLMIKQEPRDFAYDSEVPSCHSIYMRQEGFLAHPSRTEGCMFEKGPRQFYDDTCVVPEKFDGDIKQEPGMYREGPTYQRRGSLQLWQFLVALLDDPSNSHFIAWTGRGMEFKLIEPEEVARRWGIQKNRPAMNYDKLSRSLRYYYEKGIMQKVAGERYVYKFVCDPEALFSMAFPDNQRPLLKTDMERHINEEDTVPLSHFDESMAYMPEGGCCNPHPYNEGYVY
# Summary of the method: (§1)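 Binding signal is each hexamer's read frequency for a factor divided by its frequency in the tag-only sample. The factors were GST-fused human transcription factors from yeast, captured on glutathione beads, DNA-barcoded and pooled with that sample. Pools were incubated with 200 nmole of a random double-stranded 16-mer DNA library in Tris/NaCl/DTT/glycerol buffer at room temperature for 30 min, then washed, crosslinked with 0.1% formaldehyde, proximity-ligated with BsaI/T4 ligase (1 h, 37 °C), PCR-amplified and sequenced on an Illumina NextSeq500.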
# [2] = biological target: T1, ERF (Homo sapiens, UniProt P50548 1-548)
# T1 sequence: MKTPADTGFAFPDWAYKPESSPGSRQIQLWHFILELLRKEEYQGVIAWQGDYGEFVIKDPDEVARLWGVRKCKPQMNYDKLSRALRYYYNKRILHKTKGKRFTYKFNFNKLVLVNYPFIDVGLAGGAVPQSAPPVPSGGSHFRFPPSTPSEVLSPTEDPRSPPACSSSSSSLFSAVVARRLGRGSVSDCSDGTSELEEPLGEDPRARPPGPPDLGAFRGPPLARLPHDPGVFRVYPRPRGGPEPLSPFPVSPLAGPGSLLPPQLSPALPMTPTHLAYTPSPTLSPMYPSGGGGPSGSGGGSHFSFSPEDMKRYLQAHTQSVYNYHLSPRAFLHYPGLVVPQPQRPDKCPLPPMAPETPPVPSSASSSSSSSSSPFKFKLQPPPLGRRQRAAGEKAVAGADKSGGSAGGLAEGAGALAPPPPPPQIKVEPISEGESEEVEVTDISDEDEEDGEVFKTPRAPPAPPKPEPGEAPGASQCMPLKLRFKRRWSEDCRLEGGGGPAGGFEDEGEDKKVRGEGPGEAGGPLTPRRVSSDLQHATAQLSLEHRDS
# Summary of the method: as §1
# [3] = biological target: T2, ETV3L (Homo sapiens, UniProt Q6ZN32 1-361)
# T2 sequence: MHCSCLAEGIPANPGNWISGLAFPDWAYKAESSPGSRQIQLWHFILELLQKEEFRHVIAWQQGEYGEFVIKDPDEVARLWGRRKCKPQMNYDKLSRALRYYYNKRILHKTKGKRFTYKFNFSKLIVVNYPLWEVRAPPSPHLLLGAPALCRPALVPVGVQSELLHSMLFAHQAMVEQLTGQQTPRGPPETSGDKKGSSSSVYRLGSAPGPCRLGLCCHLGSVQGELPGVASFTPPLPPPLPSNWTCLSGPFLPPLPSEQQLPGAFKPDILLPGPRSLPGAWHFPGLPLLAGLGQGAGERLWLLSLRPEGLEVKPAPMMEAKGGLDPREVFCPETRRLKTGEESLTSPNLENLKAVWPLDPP
# Summary of the method: as §1
# [4] = biological target: T3, ETS2 (Homo sapiens, UniProt P15036 1-469)
# T3 sequence: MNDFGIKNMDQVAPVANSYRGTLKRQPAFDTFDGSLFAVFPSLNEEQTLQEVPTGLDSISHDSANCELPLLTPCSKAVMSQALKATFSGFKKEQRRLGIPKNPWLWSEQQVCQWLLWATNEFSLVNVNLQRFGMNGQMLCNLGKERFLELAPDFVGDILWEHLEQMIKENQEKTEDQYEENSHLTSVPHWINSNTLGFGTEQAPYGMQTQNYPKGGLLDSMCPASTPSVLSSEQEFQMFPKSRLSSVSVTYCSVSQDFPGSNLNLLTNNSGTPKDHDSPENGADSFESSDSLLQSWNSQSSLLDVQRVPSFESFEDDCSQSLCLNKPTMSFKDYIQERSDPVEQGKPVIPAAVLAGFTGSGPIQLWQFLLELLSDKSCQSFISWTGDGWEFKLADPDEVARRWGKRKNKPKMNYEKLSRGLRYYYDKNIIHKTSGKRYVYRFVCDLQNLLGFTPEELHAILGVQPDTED
# Summary of the method: as §1
# [5] = biological target: T4, SPDEF (Homo sapiens, UniProt O95238 1-335)
# T4 sequence: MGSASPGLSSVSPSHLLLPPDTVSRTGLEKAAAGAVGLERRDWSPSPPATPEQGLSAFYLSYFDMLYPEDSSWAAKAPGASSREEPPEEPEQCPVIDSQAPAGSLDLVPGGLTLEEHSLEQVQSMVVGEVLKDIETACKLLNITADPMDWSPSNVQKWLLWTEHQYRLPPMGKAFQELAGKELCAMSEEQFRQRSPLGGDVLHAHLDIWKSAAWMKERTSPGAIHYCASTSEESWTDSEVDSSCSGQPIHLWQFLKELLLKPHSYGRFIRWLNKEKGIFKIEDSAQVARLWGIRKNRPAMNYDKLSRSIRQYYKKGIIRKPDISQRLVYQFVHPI
# Summary of the method: as §1
# [6] = biological target: T5, ETV7 (Homo sapiens, UniProt Q9Y603 1-341)
# T5 sequence: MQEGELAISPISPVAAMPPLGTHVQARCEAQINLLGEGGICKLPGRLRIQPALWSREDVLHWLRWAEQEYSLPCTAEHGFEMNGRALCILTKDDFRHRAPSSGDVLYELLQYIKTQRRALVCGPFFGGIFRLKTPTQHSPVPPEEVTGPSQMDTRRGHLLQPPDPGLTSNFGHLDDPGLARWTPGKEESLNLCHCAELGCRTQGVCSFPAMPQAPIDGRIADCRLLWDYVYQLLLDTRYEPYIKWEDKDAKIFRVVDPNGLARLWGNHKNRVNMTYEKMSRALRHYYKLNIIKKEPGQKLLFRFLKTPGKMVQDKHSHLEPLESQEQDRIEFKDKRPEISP
# Summary of the method: as §1
# [7] = biological target: T6, ELF5 (Homo sapiens, UniProt Q9UKW6-2 1-255)
# T6 sequence: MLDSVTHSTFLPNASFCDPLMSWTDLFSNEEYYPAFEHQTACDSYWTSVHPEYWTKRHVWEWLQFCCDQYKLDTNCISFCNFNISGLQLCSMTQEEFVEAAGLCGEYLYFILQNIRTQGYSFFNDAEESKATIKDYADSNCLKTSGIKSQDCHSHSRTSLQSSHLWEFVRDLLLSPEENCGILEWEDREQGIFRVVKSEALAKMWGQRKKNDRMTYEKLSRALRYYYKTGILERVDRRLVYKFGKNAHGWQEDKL
# Summary of the method: as §1
# [8] = biological target: T7, ETV3 (Homo sapiens, UniProt P41162-2 1-143)
# T7 sequence: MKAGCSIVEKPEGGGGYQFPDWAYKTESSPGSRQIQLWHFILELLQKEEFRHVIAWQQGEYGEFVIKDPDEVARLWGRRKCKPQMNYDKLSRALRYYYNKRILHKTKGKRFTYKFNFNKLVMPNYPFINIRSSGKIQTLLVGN
# Summary of the method: as §1
# [9] = biological target: ETV6 (Homo sapiens, UniProt P41212 1-452)
# ETV6, sequence (P41212 whole entry): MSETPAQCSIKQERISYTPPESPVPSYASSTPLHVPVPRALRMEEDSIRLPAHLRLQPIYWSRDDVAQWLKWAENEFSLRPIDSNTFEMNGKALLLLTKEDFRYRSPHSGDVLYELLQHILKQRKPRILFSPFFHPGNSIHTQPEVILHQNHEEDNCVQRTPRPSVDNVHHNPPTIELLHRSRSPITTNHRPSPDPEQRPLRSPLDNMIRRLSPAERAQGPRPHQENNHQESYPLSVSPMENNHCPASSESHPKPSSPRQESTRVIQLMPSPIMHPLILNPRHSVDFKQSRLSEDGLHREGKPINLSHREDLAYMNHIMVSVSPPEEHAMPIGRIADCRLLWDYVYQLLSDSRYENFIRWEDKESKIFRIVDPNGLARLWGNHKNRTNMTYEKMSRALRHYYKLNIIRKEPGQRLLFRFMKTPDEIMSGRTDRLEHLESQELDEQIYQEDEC
# Summary of the method: as §1
sequence,measurement,setting,value
TTGAGC,binding signal,[1],"1.1 fold enrichment (6-mer frequency, TF over GST control)"
same,binding signal,[2],"1.04 fold enrichment (6-mer frequency, TF over GST control)"
same,binding signal,[3],"1.06 fold enrichment (6-mer frequency, TF over GST control)"
same,binding signal,[4],"1.03 fold enrichment (6-mer frequency, TF over GST control)"
same,binding signal,[5],"1.02 fold enrichment (6-mer frequency, TF over GST control)"
same,binding signal,[6],"1.1 fold enrichment (6-mer frequency, TF over GST control)"
same,binding signal,[7],"1 fold enrichment (6-mer frequency, TF over GST control)"
same,binding signal,[8],"1 fold enrichment (6-mer frequency, TF over GST control)"
same,binding signal,[9],"1.08 fold enrichment (6-mer frequency, TF over GST control)"
